According to PubChem BioAssay (EPA / NIEHS):
Activity calls are given as the source filed them. How the source made its calls: active means hit-call score of the fitted dose curve at least 0.9, where 1 is the maximum; inactive means score below 0.9.

Key:
[1] = ATG_CRE_CIS: Attagene CIS-FACTORIAL HepG2 Assay for human cAMP Responsive Element (CRE) binding protein 3 (AID 2282926); conditions: HepG2 CRE cis-reporter, Attagene multiplexed mRNA; actives raise or lower the signal
Method in brief: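 Liver-derived HepG2, transfected with a CRE-containing reporter panel, exposed 24 h; transcript levels sized and quantified by capillary electrophoresis of labelled amplicons; signal changes either way referenced to vehicle.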

[2] = biological target: CCAAT/enhancer-binding protein beta (Homo sapiens) (UniProt P17676); test: ATG_C_EBP_CIS: Attagene CIS-FACTORIAL HepG2 Assay for human CCAAT/Enhancer Binding Protein (C/EBP) beta (AID 2282927); conditions: HepG2 Attagene cis-factorial transcription factor reporter; actives raise or lower the signal
Method in brief: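 Transiently transfected HepG2 (MRTU library, endogenous TF-driven promoters); 24 h dosing; total RNA → oligo(dT) RT → PCR → 6-FAM primer extension → HpaI digest → CE; fit bidirectionally vs DMSO.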

[3] = ATG_CMV_CIS: Attagene CIS-FACTORIAL HepG2 Assay for human CMV (Internal Marker) (AID 2282928); conditions: HepG2 CMV promoter reporter, transcription factor profiling; actives raise or lower the signal;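 further: endpoint acts as a background internal control marker rather than a target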
Method in brief: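 Bidirectional fits against DMSO are applied to reporter mRNA, read by RT-PCR with capillary electrophoresis, from HepG2 cells exposed 24 h. The endpoint serves as an internal CMV background marker within the cis-factorial reporter panel.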

[4] = ATG_DR4_LXR_CIS: Attagene CIS-FACTORIAL HepG2 Assay for human Liver X Receptor (LXR), DR4 submotif (AID 2282929); conditions: HepG2 Attagene DR4 cis-reporter, mRNA transcription; actives raise or lower the signal
Method in brief: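 Total RNA from 24 h-treated, MRTU-transfected HepG2 cells underwent reverse transcription, PCR, fluorescent primer extension and restriction digestion before capillary electrophoresis. Both increases and decreases in reporter signal were fitted against DMSO.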

[5] = biological target: Aryl hydrocarbon receptor (Homo sapiens) (UniProt P35869); test: ATG_Ahr_CIS: Attagene CIS-FACTORIAL HepG2 Assay for human Aryl Hydrocarbon Receptor (Ahr) (AID 2282930); conditions: HepG2 AhR cis-factorial reporter transcription; actives raise or lower the signal
Method in brief: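 Read-out: reporter mRNA quantified by RT-PCR with fluorescent primer extension and capillary electrophoresis. Human HepG2 liver cells carried transfected cis-promoter reporter units and were exposed to chemical for 24 h; gain or loss fitted relative to DMSO.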

[6] = ATG_AP_2_CIS: Attagene CIS-FACTORIAL HepG2 Assay for human Activator Protein 2 (AP-2) (AID 2282932); conditions: HepG2 AP-2 cis-reporter, Attagene transcription factor profiling; actives raise or lower the signal
Method in brief: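 Liver-derived HepG2 line, cis-reporter system measuring endogenous factors; 24 h dosing; reporter mRNA detected by fluorescent RT-PCR and capillary electrophoresis.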

[7] = ATG_BRE_CIS: Attagene CIS-FACTORIAL HepG2 Assay for human Bone Morphogenetic Protein (BMP) Response Element (BRE) (AID 2282933); conditions: HepG2 BMP response element reporter, Attagene transcription factor profiling; actives raise or lower the signal
Method in brief: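 Read-out: reporter mRNA induction quantified by RT-PCR and capillary electrophoresis after 24 h chemical exposure of transfected HepG2 cells. Endogenous factor activity on the BMP response element; gain or loss fitted against DMSO baseline.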

[8] = biological target: Retinoic acid receptor alpha (Homo sapiens) (UniProt P10276); test: ATG_DR5_RAR_CIS: Attagene CIS-FACTORIAL HepG2 Assay for human Retinoic Acid Receptor Alpha (RARE), DR5 submotif (AID 2282934); conditions: HepG2 Attagene cis-factorial RARE DR5 reporter, mRNA; actives raise or lower the signal
Method in brief: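 Read-out: DR5-driven reporter transcript measured by RT-PCR, 6-FAM primer extension, HpaI digest and capillary electrophoresis. Human HepG2 liver cells carry transiently transfected cis-element reporter constructs; dosing lasts 24 h. Gain or loss of signal fitted against DMSO baseline.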

[9] = biological target: Transcription factor E2F1 (Homo sapiens) (UniProt Q01094); test: ATG_E2F_CIS: Attagene CIS-FACTORIAL HepG2 Assay for human E2F Transcription Factor 1 (AID 2282935); conditions: HepG2 Attagene cis-reporter, E2F reporter RNA transcripts; actives raise or lower the signal
Method in brief: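 Liver-derived HepG2 cells expressing transfected promoter-driven reporter units received test chemical for 24 hours. Signal gains or losses were fitted bidirectionally against DMSO.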

[10] = ATG_E_Box_CIS: Attagene CIS-FACTORIAL HepG2 Assay for human Enhancer Box (E-box) (AID 2282936); conditions: HepG2 E-box cis-reporter transcription, actives raise or lower the signal
Method in brief: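 In this cell-based setup, HepG2 cells bearing transfected promoter-driven reporter units were exposed to chemicals for 24 h; reporter transcripts were amplified, 6-FAM-labelled, cut with HpaI and sized by capillary electrophoresis.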

[11] = ATG_M_61_CIS: Attagene CIS-FACTORIAL HepG2 Assay for M61 Transcription Factor (Internal Marker) (AID 2282937); conditions: HepG2 Attagene CIS-FACTORIAL M61 internal marker reporter; actives raise or lower the signal
Method in brief: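 Transfect HepG2 with MRTUs; dose 24 h; isolate RNA; reverse-transcribe with DNase I treatment; PCR-amplify, FAM-label and cut with HpaI for 2 h at 37 C; resolve by CE. Bidirectional fitting against DMSO.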

[12] = ATG_EGR_CIS: Attagene CIS-FACTORIAL HepG2 Assay for human Early Growth Response 1 (EGR1) (AID 2282938); conditions: HepG2 Attagene CIS-FACTORIAL EGR reporter mRNA; actives raise or lower the signal
Method in brief: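 After a 24 h treatment of transiently transfected HepG2 cells, total RNA was reverse-transcribed and reporter sequences PCR-amplified, labelled and run on capillary electrophoresis. Reporters sit under cis-regulatory promoters sensing endogenous factors.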

[13] = ATG_M_19_CIS: Attagene CIS-FACTORIAL HepG2 Assay for M19 Transcription Factor (Internal Marker) (AID 2282939); conditions: HepG2 Attagene CIS-FACTORIAL M19 internal marker reporter; actives raise or lower the signal
Method in brief: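 Readout: fluorescent reporter-transcript fragments by capillary electrophoresis after RT-PCR. Human HepG2 liver cells carried transfected MRTU constructs reporting endogenous transcription-factor activity; exposure 24 h. Gain or loss of signal fitted relative to DMSO.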

[14] = ATG_Ets_CIS: Attagene CIS-FACTORIAL HepG2 Assay for human Erythroblast Transformation Specific (ETS) (AID 2282941); conditions: HepG2 ETS cis-reporter transcription, actives raise or lower the signal
Method in brief: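 Endogenous transcription factor activity read as reporter mRNA via RT-PCR and capillary electrophoresis, with gain or loss fitted bidirectionally against DMSO. Human HepG2 liver cells, transiently transfected CIS reporter constructs, 24 h exposure.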

[15] = biological target: Hepatocyte nuclear factor 3-beta (Homo sapiens) (UniProt Q9Y261); test: ATG_FoxA2_CIS: Attagene CIS-FACTORIAL HepG2 Assay for human Forkhead box A2 (FOXA2) (AID 2282942); conditions: HepG2 cis-reporter transcription factor activity, 24 h; actives raise or lower the signal
Method in brief: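 24 h dosing of HepG2 bearing cis-reporter constructs; mRNA readout by RT-PCR/CE fluorescence; bidirectional fit, DMSO baseline.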

[16] = ATG_FoxO_CIS: Attagene CIS-FACTORIAL HepG2 Assay for human Forkhead box O (FoxO) (AID 2282943); conditions: HepG2 Attagene cis-reporter, FoxO element, mRNA; actives raise or lower the signal
Method in brief: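 Read-out: fluorescence of 6-FAM-labelled reporter cDNA fragments resolved by capillary electrophoresis. Transiently transfected HepG2 cells were dosed for 24 h; activity fitted in both directions relative to DMSO controls.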

[17] = ATG_GATA_CIS: Attagene CIS-FACTORIAL HepG2 Assay for human GATA Binding Protein (AID 2282944); conditions: HepG2 GATA cis-element reporter, Attagene multiplex mRNA; actives raise or lower the signal
Method in brief: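 Read-out: fluorescent reporter mRNA fragments resolved by capillary electrophoresis after RT-PCR. Human liver HepG2 cells carried transiently transfected cis-regulated reporter constructs; chemicals incubated 24 h; gain or loss of signal fitted relative to DMSO.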

[18] = ATG_GLI_CIS: Attagene CIS-FACTORIAL HepG2 Assay for human Zinc Finger Protein GLI1 (AID 2282945); conditions: HepG2, Attagene cis-factorial reporter mRNA, GLI element; actives raise or lower the signal
Method in brief: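 Transiently transfected HepG2 cells report endogenous transcription factor activity via cis-element-driven reporter units. After 24 h compound exposure, reporter mRNA was measured by RT-PCR with capillary electrophoresis; bidirectional fitting against DMSO baseline.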

[19] = ATG_AP_1_CIS: Attagene CIS-FACTORIAL HepG2 Assay for human Activator Protein 1 (AP-1) (AID 2282931); conditions: HepG2 Attagene cis-factorial AP-1 reporter mRNA; actives raise or lower the signal
Method in brief: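 HepG2, transient cis-reporter transfection; 24 h; readout RT-PCR/CE fluorescence; DMSO baseline, gain and loss fitted.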

[20] = ATG_ERE_CIS: Attagene CIS-FACTORIAL HepG2 Assay for Estrogen Response Element (ERE) (AID 2282940); conditions: HepG2 ERE cis-reporter, Attagene RNA transcript; actives raise or lower the signal
Method in brief: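 Readout: reporter mRNA induction by RT-PCR, FAM-labelled primer extension, HpaI digestion and capillary electrophoresis, 24 h after dosing transfected HepG2 cells. Endogenous transcription factors act on cis-element-regulated reporters. Gain or loss fitted against DMSO.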

Measured: AC50

Retinoic acid receptor alpha (Homo sapiens), sequence (P10276 whole entry, looked up): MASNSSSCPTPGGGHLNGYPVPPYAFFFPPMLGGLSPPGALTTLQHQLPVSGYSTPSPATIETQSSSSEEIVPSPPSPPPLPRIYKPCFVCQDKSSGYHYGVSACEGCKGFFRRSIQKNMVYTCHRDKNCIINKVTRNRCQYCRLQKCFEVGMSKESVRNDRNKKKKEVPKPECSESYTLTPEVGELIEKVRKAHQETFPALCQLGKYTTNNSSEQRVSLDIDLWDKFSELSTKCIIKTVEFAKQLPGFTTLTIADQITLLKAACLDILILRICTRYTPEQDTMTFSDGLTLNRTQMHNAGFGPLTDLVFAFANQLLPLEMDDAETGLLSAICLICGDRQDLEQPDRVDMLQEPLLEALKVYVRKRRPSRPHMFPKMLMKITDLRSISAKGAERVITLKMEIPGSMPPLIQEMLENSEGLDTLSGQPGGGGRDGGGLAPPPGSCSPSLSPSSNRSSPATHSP
Hepatocyte nuclear factor 3-beta (Homo sapiens), sequence (Q9Y261 whole entry, looked up): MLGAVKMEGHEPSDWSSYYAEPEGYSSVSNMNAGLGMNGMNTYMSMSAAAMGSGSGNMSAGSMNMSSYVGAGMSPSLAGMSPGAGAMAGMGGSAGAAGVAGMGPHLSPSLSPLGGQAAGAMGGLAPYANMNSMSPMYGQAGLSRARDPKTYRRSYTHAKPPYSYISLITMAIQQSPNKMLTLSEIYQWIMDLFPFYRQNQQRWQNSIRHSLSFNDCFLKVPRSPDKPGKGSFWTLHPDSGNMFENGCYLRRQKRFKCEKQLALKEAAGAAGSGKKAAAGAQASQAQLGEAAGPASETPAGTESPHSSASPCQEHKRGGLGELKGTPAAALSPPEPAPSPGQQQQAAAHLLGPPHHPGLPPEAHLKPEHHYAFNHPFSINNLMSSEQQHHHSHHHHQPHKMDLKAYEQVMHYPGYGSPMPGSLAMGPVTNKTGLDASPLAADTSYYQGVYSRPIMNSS
Transcription factor E2F1 (Homo sapiens), sequence (Q01094 whole entry, looked up): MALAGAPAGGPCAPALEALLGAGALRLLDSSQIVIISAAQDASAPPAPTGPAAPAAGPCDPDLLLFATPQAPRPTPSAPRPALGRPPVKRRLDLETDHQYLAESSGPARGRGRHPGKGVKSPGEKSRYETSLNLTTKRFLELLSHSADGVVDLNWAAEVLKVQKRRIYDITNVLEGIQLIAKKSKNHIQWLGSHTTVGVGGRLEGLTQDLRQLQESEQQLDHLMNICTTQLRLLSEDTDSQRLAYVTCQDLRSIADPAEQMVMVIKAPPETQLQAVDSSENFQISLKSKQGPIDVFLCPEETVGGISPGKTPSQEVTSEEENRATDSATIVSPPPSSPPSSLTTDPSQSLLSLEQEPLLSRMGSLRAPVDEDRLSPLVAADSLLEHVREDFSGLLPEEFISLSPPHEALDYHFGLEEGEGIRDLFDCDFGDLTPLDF
CCAAT/enhancer-binding protein beta (Homo sapiens), sequence (P17676 whole entry, looked up): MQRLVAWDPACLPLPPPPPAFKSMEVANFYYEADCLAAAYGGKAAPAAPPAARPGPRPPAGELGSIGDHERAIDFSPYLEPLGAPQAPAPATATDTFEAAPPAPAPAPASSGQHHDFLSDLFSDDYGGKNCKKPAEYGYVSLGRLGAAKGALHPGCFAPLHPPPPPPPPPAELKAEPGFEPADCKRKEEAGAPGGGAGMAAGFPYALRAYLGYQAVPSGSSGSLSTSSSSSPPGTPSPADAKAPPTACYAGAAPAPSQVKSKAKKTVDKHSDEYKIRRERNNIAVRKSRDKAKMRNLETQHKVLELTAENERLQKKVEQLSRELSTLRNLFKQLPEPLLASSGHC
Aryl hydrocarbon receptor (Homo sapiens), sequence (P35869 whole entry, looked up): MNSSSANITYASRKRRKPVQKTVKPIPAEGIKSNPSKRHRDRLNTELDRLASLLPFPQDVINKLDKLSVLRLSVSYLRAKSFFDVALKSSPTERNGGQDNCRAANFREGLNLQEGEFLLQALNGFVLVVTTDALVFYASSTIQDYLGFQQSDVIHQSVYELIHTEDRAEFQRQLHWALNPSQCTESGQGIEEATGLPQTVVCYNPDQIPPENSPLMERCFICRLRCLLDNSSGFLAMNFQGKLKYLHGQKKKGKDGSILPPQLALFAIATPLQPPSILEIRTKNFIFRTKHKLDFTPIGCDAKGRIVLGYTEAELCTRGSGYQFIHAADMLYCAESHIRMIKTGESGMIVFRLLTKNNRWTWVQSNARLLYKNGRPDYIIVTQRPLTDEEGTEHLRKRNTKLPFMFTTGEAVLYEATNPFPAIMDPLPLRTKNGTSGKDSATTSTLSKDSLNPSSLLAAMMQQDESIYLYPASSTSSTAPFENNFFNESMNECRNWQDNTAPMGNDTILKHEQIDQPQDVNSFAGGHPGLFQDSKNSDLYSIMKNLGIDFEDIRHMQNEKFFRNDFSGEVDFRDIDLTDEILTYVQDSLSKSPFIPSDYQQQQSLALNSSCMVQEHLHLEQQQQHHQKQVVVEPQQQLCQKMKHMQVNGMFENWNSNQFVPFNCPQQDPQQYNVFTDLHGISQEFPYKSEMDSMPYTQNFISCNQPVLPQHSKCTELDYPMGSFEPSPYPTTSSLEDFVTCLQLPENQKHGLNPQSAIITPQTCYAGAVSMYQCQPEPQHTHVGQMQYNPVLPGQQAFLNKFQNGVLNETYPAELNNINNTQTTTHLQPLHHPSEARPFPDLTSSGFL

NCCCCCCN
inactive: [1] | [2] | [3] | [4] | [5] | [6] | [7] | [8] | [9] | [10] | [11] | [12] | [13] | [14] | [15] | [16] | [17] | [18]

CCCCCC=CCC(=O)OC
inactive: [1] | [2] | [3] | [4] | [19] | [6] | [7] | [8] | [9] | [10] | [11] | [12] | [13] | [14] | [15] | [16] | [17] | [18]

CC(C)c1ccc(C(C)C)cc1
inactive: [1] | [2] | [4] | [19] | [6] | [7] | [9] | [10] | [11] | [12] | [13] | [14] | [15] | [16] | [17]
active: [3] 156 µM | [20] 155 µM

CCCCc1ccc(N)cc1
inactive: [1] | [2] | [3] | [4] | [19] | [6] | [7] | [9] | [10] | [11] | [12] | [14] | [15] | [16] | [17] | [18]
active: [20] 29.6 µM

C=C(C)C1CCC(C)CC1O (stereo not given)
inactive: [1] | [2] | [3] | [4] | [19] | [6] | [7] | [9] | [10] | [11] | [12] | [13] | [14] | [15] | [16] | [17] | [18]

CC(=O)C=CC1=C(C)CCCC1(C)C
inactive: [1] | [2] | [3] | [19] | [6] | [7] | [9] | [10] | [11] | [20] | [15] | [16] | [17] | [18]
active: [4] 3.8 µM

CC(C)(Oc1ccc(CCNC(=O)c2ccc(Cl)cc2)cc1)C(=O)O
inactive: [1] | [2] | [3] | [4] | [19] | [6] | [7] | [9] | [10] | [11] | [12] | [13] | [20] | [15] | [16] | [17] | [18]

CCN(CC)c1ccc2c(-c3ccccc3C(=O)O)c3ccc(=[N+](CC)CC)cc-3oc2c1
active: [4] 130 µM | [7] 158 µM | [12] 135 µM
inactive: [1] | [2] | [3] | [6] | [9] | [10] | [11] | [13] | [20] | [14] | [15] | [16] | [17] | [18]

CCC(=O)/C=C/C1C(C)=CCCC1(C)C (stereo not given)
inactive: [1] | [2] | [3] | [4] | [19] | [6] | [9] | [10] | [11] | [12] | [13] | [14] | [15] | [16] | [17] | [18]

Cc1ccccc1C=O
inactive: [1] | [2] | [3] | [4] | [19] | [6] | [7] | [9] | [10] | [11] | [12] | [13] | [20] | [14] | [15] | [17]

COC(=O)c1ccc(C)cc1
inactive: [1] | [2] | [3] | [4] | [19] | [6] | [7] | [10] | [11] | [12] | [13] | [20] | [14] | [15] | [16] | [18]

CC1(C)C(=O)N(Br)C(=O)N1Cl
inactive: [1] | [2] | [3] | [4] | [19] | [6] | [7] | [8] | [9] | [10] | [11] | [12] | [13] | [15] | [16]

CCCCCCCCCCCCCOS(=O)(=O)O
inactive: [1] | [2] | [3] | [4] | [19] | [6] | [7] | [9] | [10] | [11] | [12] | [14] | [15] | [16] | [17] | [18]
